Laboratory results taken from PubChem BioAssay AID1721 (National Center for Advancing Translational Sciences (NCATS), 2009).
About 1,100 (0.38%) of roughly 290,000 compounds were called active. The call rests on the fitted dose curve; in most records, active means well fitted inhibition curve with a large enough effect; inconclusive means small, poorly fitted or top-dose-only effect, or another doubt; inactive means no such curve, though single readings can be large or run the other way. The entries come from a sample that favours actives as a whole. A call without a number means that no potency is given here.

target: Pyruvate kinase (Leishmania mexicana) (UniProt Q27686); assay: qHTS Assay for Inhibitors of Leishmania Mexicana Pyruvate Kinase (LmPK); conditions: purified LmPK, Kinase-Glo ATP luminescence, 1 h; series mostly up to 57.5 µM
Sequence (Q27686 whole entry, looked up): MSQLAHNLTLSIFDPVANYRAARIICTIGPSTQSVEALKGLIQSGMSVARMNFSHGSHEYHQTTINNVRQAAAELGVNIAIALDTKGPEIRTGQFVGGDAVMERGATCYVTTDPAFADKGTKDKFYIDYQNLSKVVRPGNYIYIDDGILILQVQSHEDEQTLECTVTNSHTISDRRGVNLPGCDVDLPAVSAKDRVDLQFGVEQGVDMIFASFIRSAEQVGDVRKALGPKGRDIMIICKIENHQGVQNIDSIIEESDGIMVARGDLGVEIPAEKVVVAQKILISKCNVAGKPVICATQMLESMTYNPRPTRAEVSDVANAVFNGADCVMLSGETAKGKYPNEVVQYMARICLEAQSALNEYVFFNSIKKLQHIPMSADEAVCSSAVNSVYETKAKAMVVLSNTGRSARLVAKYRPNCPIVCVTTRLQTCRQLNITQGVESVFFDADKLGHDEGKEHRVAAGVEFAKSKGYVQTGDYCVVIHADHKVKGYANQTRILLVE
Excerpt: NIH Chemical Genomics Center [NCGC] Malcolm Walkinshaw, Hugh Morgan, Linda Gilmore University of Edinburgh, UK MLPCN Grant: 1 R03 MH085697-01 NCGC Assay Overview: Pyruvate kinase (L. Mexicana) (LmPK) enzyme was supplied as a highly purified (>95% pure) sulphate-free preparation from University of Edinburgh, UK and assayed for its ability to generate ATP from ADP using phosphoenolpyruvate (PEP) as a substrate. ATP generation was detected in a coupled reaction by luciferase-mediated luminescence, an ATP-dependent process. […] The enzyme was assayed at an intermediate level of activity to screen for both inhibitors and activators.
NCGC Assay Protocol Summary: Three uL of enzyme mix (kept on ice) in assay buffer (50 mM Imidazole pH7.2, 50 mM KCl, 7 mM MgCl2, 0.01% Tween 20, 0.05% BSA) containing PEP (0.5 mM final concentration) and LmPK (0.1 nM final concentration) was dispensed into white solid bottom 1,536 well microtiter plates. 23 nL of compound were delivered by a pin tool and 1 uL of ADP mix in assay buffer (r.t; 0.1 mM final ADP concentration) was added. Plates were incubated at room temperature for 1 hour. Two uL of detection mix (Kinase-Glo, Promega; at 4 degree Celsius protected from light) was added and luminescence read by a ViewLux (Perkin Elmer) at 1 second exposure/plate. Data were normalized to the uninhibited and AC100 inhibition (no enzyme). To monitor activation, the first column contained a five-fold concentration of LmPK (0.5 nM).
Potency means the concentration at half of the fitted maximal effect.

Structure (SMILES)	Potency	activity change, negative = inhibition
Cc1ccccc1Cn1c(=O)[nH]c2ccccc21	inactive	
CC(=O)c1c(-c2ccccc2)c2ccccc2[nH]c1=O	inactive	
COc1cccc(-c2nc3cc(C)ccc3o2)c1	14.1 µM (active)	
COC(=O)C(C)n1cnc2c(nnn2-c2ccc(F)cc2)c1=O (stereo unspecified)	inactive	
O=c1c2ccccc2nc(-c2ccco2)n1-c1ccc(Br)cn1	inactive	
Cc1ccc(-n2c(-c3ccc(Cl)cc3)n[nH]c2=S)cc1	14.1 µM (active)	
Cc1ccc(N(C(=O)C(F)(F)F)C(C(=O)NC2CCCCC2)c2ccncc2)cc1C (stereo unspecified)	inactive	
COc1ccc(CCNCc2c(-c3ccccc3)n(C)c3ccccc23)cc1	inactive	
O=C(Cc1cccs1)Nc1nnc(C2CC2)s1	inactive	
Cc1cc(NC(=O)c2ccc(F)cc2)ccc1NC(=O)c1ccco1	inactive	
COc1cccc(CCNC(=O)c2cccc(NC(=O)C3=C(C)OCCS3)c2)c1	inactive	
O=C(CN1CCCCCC1)Nc1ccc(Br)cc1[N+](=O)[O-]	inactive	
C=CCNc1nc(N)c([N+](=O)[O-])c(NC2CCCCC2)n1	inactive	
COc1cccc(NC(=O)COc2cc(C)cc3oc(=O)cc(C)c23)c1	inactive	
O=C(NCc1ccccc1)C1CCN(C(=O)Cc2ccccc2)CC1	inactive	
O=C(/C=C/NCc1ccc(F)cc1)c1ccccc1	inactive	
O=C(c1cc(-c2ccc(O)cc2)on1)N1CCOCC1	inactive	
CCC1CCCCN1CCCNC(=O)c1cc2c(Cl)nc3ccccc3c2s1 (stereo unspecified)	inactive	
NNC(=O)CNC(c1ccccc1)c1cc(Cl)ccc1NC(=O)c1ccccc1 (stereo unspecified)	inactive	
Cc1cc(C(=O)N/N=C/c2ccc(O)c([N+](=O)[O-])c2)c(C)n1-c1ccc(F)cc1	inactive	
COc1ccc(C(=O)/C=C/Nc2ccccn2)cc1	12.6 µM (active)	
Cc1occc1C(=O)Nc1nnc(-c2ccncc2)s1	inactive	
Cn1cc([N+](=O)[O-])c(C(=O)Nc2cnn(Cc3ccc(F)cc3)c2)n1	inactive	

Structure (SMILES)	Potency	activity change, negative = inhibition
CC(C)(C)c1ccc(Cn2nnc3c(=O)[nH]c(C4CCCN(C(=O)c5ccco5)C4)nc32)cc1 (stereo unspecified)	inactive	
COc1ccccc1OCc1nc2ccccc2s1	15.8 µM (active)	
O=C(Nc1nnc(C2CC2)s1)c1cc(Cl)sc1Cl	inactive	
N/C(=N\OC(=O)c1ccc([N+](=O)[O-])cc1)c1ccccn1	5.01 µM (active)	
CCOC(=O)c1c(S(=O)(=O)Nc2cccc(Cl)c2)c(C)n(C)c1C	inactive	
Cn1cccc1-c1nc2ccccc2n1C	inactive	
COc1ccc(-c2ccc(OC(=O)NC3CCS(=O)(=O)C3)cc2)cc1 (stereo unspecified)	inactive	
COc1cc(CO)ccc1OCC(=O)Nc1cccc2ccccc12	inactive	
Cc1ccc(CN2CCN(c3ncccn3)CC2)c(C)c1	inactive	
S=c1[nH]nc(-c2cc(-c3ccccc3)n[nH]2)n1/N=C/c1c2ccccc2cc2ccccc12	inactive	
c1c2c(cc3sc(N4CCCCC4)nc13)OCCO2	6.31 µM (active)	
Cc1cc(C2=NNC(=Nc3ccc(S(=O)(=O)N4CCOCC4)cc3)SC2)c(C)n1CC1CCCO1 (stereo unspecified)	inactive	
COc1ccc(Sc2nc(-c3ccccc3)ncc2OC)cc1	inactive	
O=C(NCCCNC(=O)c1ccccc1Cl)c1cnccn1	inactive	
Clc1ccc(-c2cc(-c3ccccn3)on2)c(Cl)c1	15.8 µM (active)	
O=C(Nc1cccc([N+](=O)[O-])c1)c1ccc2c(c1)OCO2	inactive	
CCOC(=O)c1cc(S(=O)(=O)NCCc2ccc(OC)c(OC)c2)cn1C	inactive	
O=C(C1CCCN(S(=O)(=O)c2ccccc2)C1)N1CCN(c2ccc(F)cc2)CC1 (stereo unspecified)	inactive	
CC(=O)Nc1ccc(NC(=O)c2ccc3c(c2)C(=O)N(c2ccccc2C)C3=O)cc1	inactive	
Cc1occc1C(=O)Nc1cccc(Cn2cccn2)c1	inactive	
CN(C)C(=O)Cn1c(=O)n(S(=O)(=O)c2ccccc2)c2ccccc21	inactive	
CC(C)N(C(=O)c1ccc(-c2ccccc2F)cc1)C(C)C	inactive	
COCCn1cnc2c1c(=O)n(Cc1ccc(Br)cc1)c(=O)n2Cc1ccccc1	inactive	

Structure (SMILES)	Potency	activity change, negative = inhibition
COc1ccc(S(=O)(=O)NCCOc2ccccc2)cc1F	inactive	
CCCCNC(=O)N(O)C1N(/N=C/c2ccccc2O)C(=S)SC1(C)C (stereo unspecified)	inactive	
Cc1onc(C(=O)Nc2ccc3c(c2)OCO3)c1[N+](=O)[O-]	inactive	
O=C(c1ccc(F)cc1)n1c(=S)nc2ccccn21	5.01 µM (active)	
COc1cc(SC)ccc1C(=O)Nc1nc(C)cs1	10 µM (active)	
O=C(O)CCCCc1nc2ccccc2s1	inactive	
Cc1cnc(NC(=O)c2ccc(Cl)nc2)s1	inactive	
COc1cccc(CNC(=O)C2CCCN(S(=O)(=O)N3CC(C)CC(C)C3)C2)c1 (stereo unspecified)	inactive	
COc1ccc(C(=O)C[n+]2ccc(N)c(C)c2C)cc1	7.94 µM (active)	
CCOc1ccc(C2NC(=S)NC3=C2CCc2ccccc23)cc1 (stereo unspecified)	inactive	
O=C(Nc1ccccc1)c1ccc2c(c1)OCCCO2	inactive	
COc1ccccc1Cc1nc(-c2ccc(C)cc2)no1	inactive	
Cc1cc(C)c(OCC(=O)N(Cc2cccs2)C2CCS(=O)(=O)C2)c(C)c1 (stereo unspecified)	inactive	
Cc1ccc(C(=O)O/N=C(\N)c2ccccn2)cc1Cl	inactive	
O=c1[nH]c2ccccc2n2c(-c3ccccc3)nnc12	3.16 µM (active)	
Cc1nonc1C(=O)N/N=C/c1ccc(O)cc1	8.91 µM (active)	
COc1ccc2cc(S(=O)(=O)Nc3ccccn3)ccc2c1	inactive	
O=C(Nc1ncc([N+](=O)[O-])s1)C1COc2ccccc2O1 (stereo unspecified)	inactive	
CSCCC(NS(=O)(=O)c1ccccc1F)C(=O)N1CC=C(c2ccccc2)CC1 (stereo unspecified)	inactive	
COc1ccc(CCN2CC(C(=O)NCCN3CCNC3=O)CCC2=O)cc1 (stereo unspecified)	inactive	
CC(=O)C1=C(C)NC(=O)NC1c1ccc2c(c1)OCO2 (stereo unspecified)	inactive	
Cc1nc2cc3c(cc2s1)OCO3	inactive	
COc1ccccc1C(=O)Nc1ccc(NC(=O)c2ccco2)c(C)c1	15.8 µM (active)	

Structure (SMILES)	Potency	activity change, negative = inhibition
c1ccc(-c2cc(-c3ccccc3)[nH]n2)cc1	inactive	
O=C(O)c1ccc(-n2nc(-c3ccccc3)c3ccccc3c2=O)cc1	inactive	
COc1ccc(NS(=O)(=O)c2ccc3oc(SCC(N)=O)nc3c2)cc1	inactive	
O=C(Nc1nnc(C2CC2)s1)c1ccccn1	25.1 µM (active)	
COc1cccc(C(=O)c2cc3ccc(O)cc3oc2=O)c1	14.1 µM (active)	
Cc1ccc(S(=O)(=O)N/N=C(\c2ccccc2)C2CC2)cc1	inactive	
COc1ccccc1CC(=O)Nc1ccc(F)cc1F	inactive	
COC(=O)C1=C(C(=O)OC)[C@@H]2Nc3ccccc3[C@@]23C[C@@H](C(=O)OC)N(S(=O)(=O)c2ccc([N+](=O)[O-])cc2)C3=N1		-0.378% [at 11.5 µM] (inactive)
COc1ccc(S(=O)(=O)NCCCCOc2ccc(Cl)cc2)cc1	inactive	
COc1ccc2oc(=O)c(C(=O)N3CCCC3)cc2c1	inactive	
COc1cccc(/C=C2\C=C(c3ccc(C)cc3)OC2=O)c1OC(C)=O	inactive	
COC(=O)c1ccc2c(C(C)(C)O)c(C(C)(C)O)[nH]c2c1	inactive	
CCn1c(SCC(=O)NC2CCCC2)nnc1-c1ccoc1C	inactive	
COc1ccc(-c2n[nH]c(C)c2-c2ccc(OC)c(OC)c2)c(O)c1	inactive	
O=C(c1ccc(F)cc1)n1cc(C(=S)N2CCOCC2)c2ccccc21	inactive	
COc1ccc(OCC(=O)Nc2ccc(NC(=O)c3ccco3)c(C)c2)cc1	inactive	
COc1cc(SC)ccc1C(=O)Nc1cc(C)ccn1	inactive	
CN(Cc1nc2ccccc2s1)C(=O)c1ccc(F)cc1	inactive	
CN1CCN(c2ccc(NC(=O)c3ccccc3)cc2)CC1	inactive	
Cc1ccc(-c2nc3ccccc3[nH]2)cc1N	15.8 µM (active)	
O=C(Nc1ccccc1)c1ccc2c(c1)OCO2	15.8 µM (active)	
O=C(CN1CCCCCC1)Nc1c(Cl)cc(Cl)cc1Cl	inactive	
CN1CCN(C(=O)C(=O)c2cn(CC(=O)N3CCCC3)c3ccccc23)CC1	inactive	

Structure (SMILES)	Potency	activity change, negative = inhibition
CC1(C(=O)O)CCC(C(=O)Nc2ccc(Cl)c(Cl)c2)C1(C)C (stereo unspecified)	inactive	
C=CCn1c(C)cc(C2=NNC(=NCC)SC2)c1C	14.1 µM (active)	
CC(=O)C1=C(O)C(=O)N(c2ccc(Br)cc2)C1c1ccc([N+](=O)[O-])cc1 (stereo unspecified)	inactive	
Oc1ccc2ccccc2c1N=Nc1nccs1	inactive	
O=C(CCS(=O)(=O)c1ccccc1)NC1CCCC1	inactive	
Cc1cccc(N2CCN(S(=O)(=O)c3ccc4[nH]c(=O)c(=O)[nH]c4c3)CC2C)c1 (stereo unspecified)	inactive	
O=C(NC1CCN(C(=S)Nc2ccc(Cl)cc2)CC1)C1CCCCC1	inactive	
O=C(NC(=S)NC1CCS(=O)(=O)C1)c1cccc([N+](=O)[O-])c1 (stereo unspecified)	inactive	
O=C(CCc1ccccc1)Nc1ncc([N+](=O)[O-])s1	inactive	
Cc1cc(-c2n[nH]c(=S)n2-c2ccc(C)c(C)c2)no1	inactive	
CC(=O)Oc1ccccc1C(=O)Nc1ncc([N+](=O)[O-])s1	12.6 µM (active)	
CC(=O)Nc1ccc(NS(=O)(=O)c2ccc3c(c2)NC(=O)CC(=O)N3)cc1	inactive	
CCOc1ccc(N(CC(=O)Nc2cccc(OC)c2)S(C)(=O)=O)cc1	inactive	
Cc1ccc(OCc2n[nH]c(=S)n2-c2ccc(C)cc2)cc1	inactive	
C[C@@H](NC(=O)OC(C)(C)C)c1nnc(S(=O)(=O)Cc2ccccc2)o1	inactive	
CCn1c(CSCc2c(Cl)cccc2Cl)n[nH]c1=S	15.8 µM (active)	
CC(C)(C)C1C/C(=C/c2ccco2)C(=O)/C(=C/c2ccco2)C1 (stereo unspecified)	inactive	
O=C(COc1ccc(S(=O)(=O)Nc2cccc(C(F)(F)F)c2)cc1)N1CCOCC1	inactive	
N/C(=N\OC(=O)c1cc(-c2ccccc2)nc2ccccc12)c1ccncc1	inactive	
